The nature of test [1]: qHTS for Inhibitors of Cell Surface uPA Generation: Validation Assay (AID 493164).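 Also: RAW 264.7 macrophage cells exposed to compound for 18 h; 0% is about no effect.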 The method in brief:
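RAW 264.7, 4000 cells/well, o/n plating; cpd 7-pt 1:5 dilution 2.45 nM–38.3 uM final; 18 h, 37 C/5% CO2; ATP-Lite, 5 s luminescence exposure.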

Test [2] deals with Galactokinase (Homo sapiens) (UniProt P51570). Briefly: qHTS Validation Assay for Inhibitors of Human Galactokinase (GALK) (AID 493189). Also: 0% is about no effect. The method in brief:
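GALK (5 nM) with 35 uM ATP and 100 uM galactose in HEPES pH8.0, MgCl2, NaCl, DTT, BSA; 1 h at room temperature. Residual ATP read by Kinase-Glo Plus luminescence after 10 min.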
(In general: qHTS replaces the single test concentration by a dilution series.)

A short description of test [3]: Validation screen for small molecules that induce DNA re-replication in SW480 colon adenocarcinoma cells (AID 504364). Also: 0% is about no effect. The method, boiled down: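 Cells are treated 48 hr with test compound, stained 40 min with Hoechst at 37 C, and scanned for nuclear fluorescence; compounds inducing re-replication increase nuclei with elevated intensity.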
Test [4] deals with Peptidyl-prolyl cis-trans isomerase NIMA-interacting 1 (Homo sapiens) (UniProt Q13526). Briefly: qHTS Validation Assay to Find Inhibitors of Pin1 (AID 504536; active = well fitted inhibition curve with a large enough effect in the polarisation, with a control signal flat, not every such curve was filed as active; the % refers to the polarisation;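 also: 0% = full Pin1 enzyme wells and -100% = no-enzyme wells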). The method, boiled down: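 Fluorescence polarization competition: compounds (titration) displace HiFluor-488-labeled Pin1-1b peptide from Pin1 (0.3 uM final) in pH 7.5 HEPES buffer with DTT, 10 min at room temperature; %Activity normalized to no-enzyme wells, curves fitted.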
Chain of Peptidyl-prolyl cis-trans isomerase NIMA-interacting 1 (Homo sapiens) (Q13526 whole entry, looked up): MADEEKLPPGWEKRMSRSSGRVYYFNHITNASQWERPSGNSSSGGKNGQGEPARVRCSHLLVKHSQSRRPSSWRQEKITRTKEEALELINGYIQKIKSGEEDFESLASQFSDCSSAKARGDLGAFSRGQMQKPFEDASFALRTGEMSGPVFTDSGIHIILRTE

Test [5] deals with phosphoglycerate mutase (Leishmania major) (UniProt Q4Q090). Briefly: qHTS Validation Assay to Find Inhibitors of Phosphoglycerate Mutase (AID 504548).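 Also: end-point luminescence from Kinase-GloPlus after the PGAM reaction; series mostly up to about 58 µM; % is scaled to controls: 0 for no effect and ±100 for the full control effect.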 The method, boiled down: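 Inhibition of L. major PGAM was assessed by Kinase-GloPlus luminescence following a 45-minute room-temperature reaction with enzyme at 1.25nM final.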
Chain of phosphoglycerate mutase (Leishmania major) (Q4Q090 1-553): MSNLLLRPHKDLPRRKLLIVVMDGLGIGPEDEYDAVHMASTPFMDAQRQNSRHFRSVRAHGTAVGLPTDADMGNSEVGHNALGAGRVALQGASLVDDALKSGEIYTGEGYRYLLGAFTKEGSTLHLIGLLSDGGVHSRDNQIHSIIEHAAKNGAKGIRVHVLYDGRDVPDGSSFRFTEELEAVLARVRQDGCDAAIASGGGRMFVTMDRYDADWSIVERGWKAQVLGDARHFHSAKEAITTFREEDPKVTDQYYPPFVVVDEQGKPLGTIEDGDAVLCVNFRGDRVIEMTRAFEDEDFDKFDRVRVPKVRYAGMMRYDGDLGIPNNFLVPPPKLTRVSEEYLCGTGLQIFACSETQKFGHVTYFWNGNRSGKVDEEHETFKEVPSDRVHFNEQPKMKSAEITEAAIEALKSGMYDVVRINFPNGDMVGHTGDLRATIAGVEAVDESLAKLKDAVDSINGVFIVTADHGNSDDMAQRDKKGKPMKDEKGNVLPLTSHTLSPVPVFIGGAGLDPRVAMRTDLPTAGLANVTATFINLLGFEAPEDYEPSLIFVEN
Test [6] has as its target Ubiquitin carboxyl-terminal hydrolase 1 (Homo sapiens) (UniProt O94782). Briefly: Inhibitors of USP1/UAF1: Pilot qHTS (AID 504865). Also: nearly all actives have a fitted effect of over 35% in size. Also: potency is read from the fitted curve at half-maximal effect. The method in brief: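 USP1/UAF1 complex (1nM) preincubated with compound 15 min at room temperature, then Ub-Rho substrate (150nM final) added. Fluorescence read kinetically at 480/540 nm, 6 reads every 60 seconds. Buffer: 50mM HEPES pH 7.8, 0.5mM EDTA, 0.1 mg/ml BSA, 1mM TCEP, 0.01% Tween-20.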

The target of test [7] is Thyrotropin-releasing hormone receptor (Homo sapiens) (UniProt P34981). Briefly: qHTS for Small Molecule Agonists and Allosteric Enhancers of Human TRH Receptor: Validation Screen for Agonists (AID 493127;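 active = calcium activation more than 3 SD above the typical response in the agonist read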;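 also: intracellular calcium rise by fluo-8 fluorescence before TRH EC20 addition; 0% is about no effect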). The following applies: TRH receptor agonist cell assay; at 2 µM; stronger effect = higher value. The method in brief:
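Gq-coupled calcium mobilization in TRHR cells after compound addition, monitored kinetically with fluo-8 dye on an FDSS reader.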

The nature of test [8]: Nrf2 qHTS screen for inhibitors: Validation (AID 493153; active = well fitted inhibition curve with a large enough effect in the main read-out, with a control signal flat, not every such curve was filed as active; also: potency is read from the fitted curve at half-maximal effect). As to conditions: Potency: luciferase luminescence; viability change: measured here: cytotoxicity max response. The method, boiled down:
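Dose-response validation uses reporter A549 cells with firefly luciferase under an antioxidant response element. Compounds stay on cells 18-24 h at 37°C, and luminescence indicates Nrf2-driven transcription.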

Test [9] has as its target ATPase family AAA domain-containing protein 5 (Homo sapiens) (UniProt Q96QE3). Nature of the test: Validation screen for small molecules that inhibit ELG1-dependent DNA repair in human embryonic kidney (HEK293T) cells expressing luciferase-tagged ELG1 (AID 493107). Also: nearly all actives have a fitted effect of over 70% in size. Also: potency is read from the fitted curve at half-maximal effect. The method in brief: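 Quantitative HTS in HEK293T cells carrying luciferase-tagged ELG1, stimulated with 5-fluorouridine alongside compound for 16 hr. Loss of luciferase signal marks inhibition of ELG1 response.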

The target in test [10] is Phosphoglycerate kinase, glycosomal (Trypanosoma brucei brucei) (UniProt P07378). Briefly: qHTS Validation Assay to Find Inhibitors of Phosphoglycerate Kinase (AID 504547).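 Also: control wells lack PGK and mark full inhibition.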 The method in brief: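 PGK activity was coupled to GAPDH (100nM final), which generates the unstable substrate 1,3-bisphosphoglycerate in-well. Reactions ran 60 minutes at room temperature in 100mM TEA pH 7.6, 5mM MgCl2, 0.01% Tween-20, then Kinase-Glo Plus luminescence was read.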
Chain of Phosphoglycerate kinase, glycosomal (Trypanosoma brucei brucei) (P07378 whole entry, looked up): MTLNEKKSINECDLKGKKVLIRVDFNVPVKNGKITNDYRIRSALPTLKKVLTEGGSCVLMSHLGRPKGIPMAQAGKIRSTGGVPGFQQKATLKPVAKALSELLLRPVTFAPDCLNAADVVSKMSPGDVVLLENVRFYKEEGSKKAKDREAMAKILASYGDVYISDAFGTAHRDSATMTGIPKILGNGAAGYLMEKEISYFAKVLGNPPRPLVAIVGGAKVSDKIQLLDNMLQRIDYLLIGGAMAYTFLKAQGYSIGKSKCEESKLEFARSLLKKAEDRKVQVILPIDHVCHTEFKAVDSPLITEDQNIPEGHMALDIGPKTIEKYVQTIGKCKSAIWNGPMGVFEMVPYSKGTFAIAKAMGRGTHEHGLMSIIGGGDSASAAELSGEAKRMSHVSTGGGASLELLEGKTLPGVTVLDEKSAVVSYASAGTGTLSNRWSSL

Results filed as inconclusive are left out. Calls of active or inactive are those of the source. Unless noted, calls follow the shape of the dose curve; as a rule, active = well fitted curve in the direction sought with a large enough effect; inconclusive = small, poorly fitted or top-dose-only effect, or another doubt; inactive = no such curve, though single readings can be large; an effect the other way counts as inactive or inconclusive.

Chain of Thyrotropin-releasing hormone receptor (Homo sapiens) (P34981 whole entry, looked up): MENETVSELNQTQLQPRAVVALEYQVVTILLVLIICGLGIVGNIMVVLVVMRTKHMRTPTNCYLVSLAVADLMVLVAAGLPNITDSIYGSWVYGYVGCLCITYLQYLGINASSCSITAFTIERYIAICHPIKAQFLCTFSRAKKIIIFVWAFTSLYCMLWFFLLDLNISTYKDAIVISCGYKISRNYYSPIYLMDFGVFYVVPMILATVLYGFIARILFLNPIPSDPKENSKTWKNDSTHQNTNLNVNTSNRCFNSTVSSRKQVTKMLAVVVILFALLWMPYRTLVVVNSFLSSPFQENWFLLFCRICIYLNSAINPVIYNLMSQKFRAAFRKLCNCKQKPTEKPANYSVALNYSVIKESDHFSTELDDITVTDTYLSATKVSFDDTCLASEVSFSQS
Chain of Ubiquitin carboxyl-terminal hydrolase 1 (Homo sapiens) (O94782 whole entry, looked up): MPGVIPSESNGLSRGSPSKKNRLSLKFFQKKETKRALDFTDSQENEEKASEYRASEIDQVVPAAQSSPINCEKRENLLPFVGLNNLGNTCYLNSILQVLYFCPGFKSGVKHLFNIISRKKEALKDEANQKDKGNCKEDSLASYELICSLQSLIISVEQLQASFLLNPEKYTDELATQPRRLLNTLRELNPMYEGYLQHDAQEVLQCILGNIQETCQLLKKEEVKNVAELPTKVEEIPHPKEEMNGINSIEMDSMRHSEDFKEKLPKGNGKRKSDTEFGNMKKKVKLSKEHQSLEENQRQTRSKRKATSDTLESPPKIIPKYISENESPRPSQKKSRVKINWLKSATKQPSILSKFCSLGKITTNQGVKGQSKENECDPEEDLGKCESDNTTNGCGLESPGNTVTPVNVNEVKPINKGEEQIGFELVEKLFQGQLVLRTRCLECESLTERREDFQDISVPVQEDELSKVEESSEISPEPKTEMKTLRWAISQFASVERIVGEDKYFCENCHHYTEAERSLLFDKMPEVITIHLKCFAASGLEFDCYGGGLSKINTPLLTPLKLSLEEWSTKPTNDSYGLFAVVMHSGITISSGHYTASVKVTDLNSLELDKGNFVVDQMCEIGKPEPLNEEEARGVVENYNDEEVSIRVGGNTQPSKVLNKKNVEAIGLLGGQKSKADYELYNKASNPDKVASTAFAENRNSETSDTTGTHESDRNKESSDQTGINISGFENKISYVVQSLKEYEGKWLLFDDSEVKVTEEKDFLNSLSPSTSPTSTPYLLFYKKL
Chain of Galactokinase (Homo sapiens) (P51570 whole entry, looked up): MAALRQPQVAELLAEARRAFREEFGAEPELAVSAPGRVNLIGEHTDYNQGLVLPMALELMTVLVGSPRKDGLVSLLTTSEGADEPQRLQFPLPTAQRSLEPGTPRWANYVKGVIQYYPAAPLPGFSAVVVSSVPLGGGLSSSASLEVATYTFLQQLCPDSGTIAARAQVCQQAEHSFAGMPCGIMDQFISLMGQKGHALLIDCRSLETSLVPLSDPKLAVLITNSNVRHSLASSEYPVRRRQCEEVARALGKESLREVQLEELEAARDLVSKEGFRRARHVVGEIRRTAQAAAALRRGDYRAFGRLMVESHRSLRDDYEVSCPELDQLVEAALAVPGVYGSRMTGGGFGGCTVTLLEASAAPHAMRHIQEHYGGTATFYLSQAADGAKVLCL
Chain of ATPase family AAA domain-containing protein 5 (Homo sapiens) (Q96QE3 whole entry, looked up, the tested form may be a part): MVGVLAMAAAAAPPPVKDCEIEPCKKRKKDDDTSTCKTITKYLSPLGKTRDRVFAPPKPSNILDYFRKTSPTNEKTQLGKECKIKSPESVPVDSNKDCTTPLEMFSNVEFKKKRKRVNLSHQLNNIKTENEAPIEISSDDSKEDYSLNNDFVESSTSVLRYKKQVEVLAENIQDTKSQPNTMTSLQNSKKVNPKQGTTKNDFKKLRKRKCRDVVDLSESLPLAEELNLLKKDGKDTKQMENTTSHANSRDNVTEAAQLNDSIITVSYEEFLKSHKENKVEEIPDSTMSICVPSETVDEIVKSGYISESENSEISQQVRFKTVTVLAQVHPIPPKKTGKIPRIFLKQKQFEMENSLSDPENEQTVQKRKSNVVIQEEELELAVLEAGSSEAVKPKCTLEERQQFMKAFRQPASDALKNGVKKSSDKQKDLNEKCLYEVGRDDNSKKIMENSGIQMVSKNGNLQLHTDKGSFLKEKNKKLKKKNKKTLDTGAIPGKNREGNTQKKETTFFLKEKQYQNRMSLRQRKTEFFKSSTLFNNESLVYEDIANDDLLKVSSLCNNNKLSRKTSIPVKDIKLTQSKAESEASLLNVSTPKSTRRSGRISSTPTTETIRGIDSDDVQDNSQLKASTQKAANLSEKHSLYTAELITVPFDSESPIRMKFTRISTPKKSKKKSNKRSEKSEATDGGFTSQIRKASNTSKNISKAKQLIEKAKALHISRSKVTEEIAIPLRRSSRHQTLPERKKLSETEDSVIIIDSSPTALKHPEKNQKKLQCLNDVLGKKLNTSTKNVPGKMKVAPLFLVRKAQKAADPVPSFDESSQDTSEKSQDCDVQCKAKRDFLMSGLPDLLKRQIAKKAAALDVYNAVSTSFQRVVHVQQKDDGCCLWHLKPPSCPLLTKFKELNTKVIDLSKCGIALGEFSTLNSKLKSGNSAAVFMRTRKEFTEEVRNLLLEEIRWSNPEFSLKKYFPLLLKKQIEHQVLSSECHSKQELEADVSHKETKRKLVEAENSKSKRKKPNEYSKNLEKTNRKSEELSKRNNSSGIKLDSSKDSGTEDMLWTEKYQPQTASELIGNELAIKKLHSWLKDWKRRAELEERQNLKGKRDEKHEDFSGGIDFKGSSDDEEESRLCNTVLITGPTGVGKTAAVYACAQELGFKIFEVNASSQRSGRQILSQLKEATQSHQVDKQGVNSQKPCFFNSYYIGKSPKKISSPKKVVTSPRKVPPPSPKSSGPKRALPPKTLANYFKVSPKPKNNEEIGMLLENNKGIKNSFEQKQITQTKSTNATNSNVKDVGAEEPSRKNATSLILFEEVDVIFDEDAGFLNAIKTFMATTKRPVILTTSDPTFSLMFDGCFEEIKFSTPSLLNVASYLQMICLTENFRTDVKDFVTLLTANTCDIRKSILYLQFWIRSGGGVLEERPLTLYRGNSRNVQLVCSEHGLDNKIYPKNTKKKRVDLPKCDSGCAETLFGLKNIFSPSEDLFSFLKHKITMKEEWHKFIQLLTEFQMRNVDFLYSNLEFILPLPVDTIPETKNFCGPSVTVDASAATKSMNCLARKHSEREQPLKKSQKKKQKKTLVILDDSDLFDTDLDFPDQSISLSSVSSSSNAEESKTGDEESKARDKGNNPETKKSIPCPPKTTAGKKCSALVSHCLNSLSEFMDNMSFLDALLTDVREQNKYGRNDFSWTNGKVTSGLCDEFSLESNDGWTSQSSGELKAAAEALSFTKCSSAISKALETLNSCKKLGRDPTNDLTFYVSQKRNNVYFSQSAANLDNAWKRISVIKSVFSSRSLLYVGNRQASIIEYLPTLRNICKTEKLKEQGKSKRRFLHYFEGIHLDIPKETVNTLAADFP

As for `O=C(c1ccc(OCCN2CCCCC2)cc1)c1c(-c2ccc(O)cc2)sc2cc(O)ccc12`, the compound was called inactive in test [1] and in test [5]. In addition, the Potency result in test [2], in [3], in test [4] and in [6] was “inactive” in each case.

Turning to `CN1CCN2c3ccccc3Cc3ccccc3C2C1` (centres undefined), the activation in [7] is -4.88% (inactive). In addition, the Potency entry in test [8], in test [3], in [4] and in test [6] was “inactive” throughout. Moreover, the viability change in [8] was -3.01%.

For the compound `O=c1c(O)c(-c2ccc(O)c(O)c2)oc2cc(O)cc(O)c12`, the activation in test [7] is 0.938% (inactive). For the same compound, the Potency entry in [8], in [2] and in [3] was “inactive” throughout. The viability change in [8] was -9.26%. Further, the call in test [1] and in test [5] was inactive.

In the case of `CC(=O)OCC(CCn1cnc2cnc(N)nc21)COC(C)=O`, in test [6], the Potency result was “inactive”.

On to `NCCCCCC(=O)O`, for which the activation in test [7] is 0.0625% (inactive). Besides, the Potency entry in test [8], in [2], in test [3] and in test [6] was “inactive” throughout. In test [8], the viability change is 0%. Besides, the result in test [1] was inactive.

Consider `NC12CC3CC(CC(C3)C1)C2`, for which the Potency result in [9], in test [3], in test [4] and in test [6] was “inactive” each time. Also, the outcome in test [1] was inactive.

As for `CCOC(=O)Nc1ccc(NCc2ccc(F)cc2)nc1N`, the Potency result in test [9] and in [3] was “inactive” each time. Also, the call in test [1] was inactive.

As for `Clc1ccc2nsnc2c1NC1=NCCN1`, the compound was classed as inactive in test [1] and in [5]. Moreover, the Potency result in [4], in test [10] and in test [6] was “inactive” throughout.

With `O=C(CCCN1CCC(O)(c2ccc(Cl)cc2)CC1)c1ccc(F)cc1`, the activation in [7] was 4.81% (inactive). Moreover, the call in test [1] and in [5] was inactive. Further, the Potency entry in test [2], in test [3], in test [4] and in [6] was “inactive” throughout.

For the compound `COc1ccccc1OCCNCC(O)COc1cccc2[nH]c3ccccc3c12` (centres undefined), the Potency entry in test [8], in test [4], in test [10] and in test [6] was “inactive” throughout. Besides, the viability change in test [8] was -0.159%. The compound was classed as inactive in test [1].

For `NS(=O)(=O)c1cc2c(cc1Cl)NCNS2(=O)=O`, the activation in [7] is 0.938% (inactive). Also, the Potency result in test [8], in test [2], in [3], in [4], in test [10] and in [6] was “inactive” each time. Besides, the viability change in test [8] is -1.09%. In addition, the outcome in [1] and in test [5] was inactive.

Turning to `Cc1cnc(C(=O)NCCc2ccc(S(=O)(=O)NC(=O)NC3CCCCC3)cc2)cn1`, the Potency result in test [8], in test [3] and in [4] was “inactive” throughout. For the same compound, the viability change in [8] is -0.248%. Moreover, the call in test [1] was inactive.

As to `CCN1CCCC1CNC(=O)c1cc(S(=O)(=O)CC)c(N)cc1OC` (centres undefined), the Potency result in [9], in [4], in [10] and in test [6] was “inactive” throughout. In addition, the result in test [1] and in [5] was inactive.

`C[C@H]1c2cccc(O)c2C(O)=C2C(=O)[C@]3(O)C(O)=C(C(N)=O)C(=O)[C@@H](N(C)C)[C@@H]3[C@@H](O)[C@@H]21`: the Potency entry in test [9], in test [4], in [10] and in test [6] was “inactive” throughout. Besides, the call in [1] and in test [5] was inactive.

Regarding `COc1ccc2[nH]cc(CCNC(C)=O)c2c1`, the activation in test [7] was -2.38% (inactive). For the same compound, the Potency result in test [8], in [2], in [3], in test [4], in [10] and in test [6] was “inactive” in each case. Further, the viability change in test [8] is -12.9%. The call in [1] and in test [5] was inactive.

As to `O=C1Cc2cc(CCN3CCN(c4nsc5ccccc45)CC3)c(Cl)cc2N1`, the Potency in test [9] is 9.2 µM (active). In addition, the call in test [1] and in test [5] was inactive. Further, the Potency entry in [4] and in [10] was “inactive” each time.

In the case of `COc1ccccc1N1CCN(CC(O)COc2cccc3ccccc23)CC1` (centres undefined), the Potency result in [8], in [2], in test [3] and in test [4] was “inactive” in each case. Also, the viability change in test [8] was -28.8%. Also, in [1], the compound was called inactive.

For the compound `Nc1c2c(nc3ccccc13)CCCC2`, in [7], the activation was 1.31% (inactive). The Potency entry in test [8], in test [2], in test [3], in [10] and in test [6] was “inactive” in each case. In [8], the viability change is -3.66%. Moreover, the compound was called inactive in test [1] and in test [5].

In the case of `O=C(Nc1ccc([N+](=O)[O-])cc1Cl)c1cc(Cl)ccc1O`, the call in test [1] and in test [5] was inactive. The Potency entry in [2], in test [4] and in [6] was “inactive” each time.

Turning to `CNCCCC12CCC(c3ccccc31)c1ccccc12`, the activation in test [7] was 3.31% (inactive). The Potency entry in test [8], in test [2], in test [3], in test [4], in [10] and in [6] was “inactive” throughout. For the same compound, the viability change in test [8] worked out at 1.81%. Moreover, the compound was called inactive in test [1] and in [5].

Take `Fc1ccc([C@@H]2CCNC[C@H]2COc2ccc3c(c2)OCO3)cc1`: the activation in test [7] was 7.94% (inactive). Further, the Potency result in test [8], in test [2], in test [3], in test [4], in test [10] and in test [6] was “inactive” throughout. In test [8], the viability change turned out to be 10.5%. Further, the compound was called inactive in [1] and in test [5].

Regarding `CN1CCN(CCCN2c3ccccc3Sc3ccc(Cl)cc32)CC1`, the Potency result in test [9], in test [2], in test [4] and in test [10] was “inactive” each time. Also, the result in test [1] and in test [5] was inactive.

With `CC#C[C@]1(O)CC[C@H]2[C@@H]3CCC4=CC(=O)CCC4=C3[C@@H](c3ccc(N(C)C)cc3)C[C@@]21C`, the Potency in test [8] is 23.1 µM (active). The viability change in test [8] is -7.52%. In addition, the compound was classed as inactive in test [1]. The Potency result in [4], in [10] and in [6] was “inactive” each time.

Turning to `CN1CCN(C2=Nc3cc(Cl)ccc3Nc3ccccc32)CC1`, the activation in test [7] was 3.31% (inactive). For the same compound, the compound was called inactive in test [1] and in [5]. The Potency entry in test [2], in test [3], in test [4], in test [10] and in test [6] was “inactive” in each case.

As for `CC(C)(C)C(=O)Oc1ccc(S(=O)(=O)Nc2ccccc2C(=O)NCC(=O)O)cc1`, the Potency entry in [6] was “inactive”.

`COc1cc2nc(N3CCN(C(=O)c4ccco4)CC3)nc(N)c2cc1OC`: the result in test [1] was inactive. Besides, the Potency entry in [4] was “inactive”.

Turning to `CS(=O)(=O)CCNCc1ccc(-c2ccc3ncnc(Nc4ccc(OCc5cccc(F)c5)c(Cl)c4)c3c2)o1`, the Potency entry in test [6] is “inactive”.

In the case of `O=c1c(-c2ccc(O)cc2)coc2cc(O)cc(O)c12`, the compound was called inactive in [1] and in [5]. Moreover, the Potency result in test [2], in [3], in [4], in test [10] and in test [6] was “inactive” in each case.

Consider `CCCCc1oc2ccccc2c1C(=O)c1cc(I)c(OCCN(CC)CC)c(I)c1`, for which the activation in test [7] is 1.56% (inactive). For the same compound, the Potency entry in test [2] and in test [3] was “inactive” throughout. For the same compound, in [5], the compound was called inactive.

Consider `COc1ccc(CCN(C)CCCC(C#N)(c2ccc(OC)c(OC)c2)C(C)C)cc1OC` (centres undefined), for which the activation in test [7] was 7.06% (inactive). In addition, the compound was called inactive in test [1]. Further, the Potency result in test [4] and in test [10] was “inactive” each time.

With `CN(CCOc1ccc(NS(C)(=O)=O)cc1)CCc1ccc(NS(C)(=O)=O)cc1`, the Potency entry in [6] is “inactive”.

For `CN(C)CCCN1c2ccccc2CCc2ccc(Cl)cc21`, the activation in test [7] was 1.88% (inactive). Moreover, the Potency result in [8], in [2], in test [3], in [4] and in [6] was “inactive” in each case. In test [8], the viability change is -5.04%. Also, in [1], the compound was called inactive.

On to `CC[C@@]1(O)C(=O)OCc2c1cc1n(c2=O)Cc2cc3c(CN(C)C)c(O)ccc3nc2-1`, for which the Potency in test [6] is 79.4 µM (active).
